Dicer inh: inhibitors of human Dicer processing of pre-microRNA | z-score at 25 µM | cat-ELCCA pre-miR-21 Dicer processing, chemiluminescence; active compounds read high | AID 1347074 | Q9UPY3 | 6% of 47,000 active; in the data active means z-score above about 3, passing the limit was not always enough;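 further: plate controls were vehicle for no effect and no enzyme for full effect; higher signal means more uncleaved substrate so more Dicer inhibition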
An asterisk follows results filed as active. The sample as a whole holds a higher share of hits than the screen did.

SMILES	Dicer inh
COc1ccc(C2=NN(C(=O)CCCC(=O)O)C(c3ccc(OC)cc3)C2)cc1 (stereo not given)	0.24
CCOc1ccc(/C=C/c2nc(-c3ccc(Cl)cc3)no2)cc1OCC	3.09*
Cn1c2c(c(=O)n(C)c1=O)CN(Cc1ccc(CN3CNc4c(c(=O)n(C)c(=O)n4C)C3)cc1)CN2	3.77*
CSc1nnc2c(n1)OC(c1ccc(C)cc1)Nc1ccccc1-2 (stereo not given)	-0.71
COc1ccccc1Nc1nc(-c2c(C)nc3ccccn23)cs1	0.77
COc1ccc(/C(C#N)=C/c2cc(Br)cs2)cc1	14.4
c1nc(N2CCCC2)c2c3c(sc2n1)CCCC3	-0.19
Cc1ccc(-c2nnc3c4ccccc4c(C)nn23)cc1S(=O)(=O)NC(C)(C)C	1.11
N#Cc1ccsc1NC(=O)C(Cl)Cl	0.02
CSc1nn(-c2ccccc2)cc1C(N)=S	-0.12
O=C(c1nn2c(c1Cl)NC(c1ccco1)CC2C(F)(F)F)N1CCN(c2ccccc2)CC1 (stereo not given)	5.3*
COCCCN/C(SCc1cc(C(C)=O)ccc1OC)=C(\C#N)C(N)=O	-0.23
CC1=CCC2C(=O)N(c3cc(C)on3)C(=O)C2C1 (stereo not given)	-0.01
CC1C(=O)CC(c2ccc(Cl)cc2)NC1c1ccc(Cl)cc1 (stereo not given)	2.27
O=C1c2cccnc2C(=O)N1c1cccc(-c2nc3ccccc3o2)c1	2.66
C[C@H](Cc1ccc(O)c(O)c1)[C@@H](C)Cc1ccc(O)c(O)c1	0.3
CCOC(=O)c1c(CN(CC)CC)oc2ccc(OC)cc12	0.26
Cc1ccc(N2C(=O)C3CCC(C)CC3C2=O)cc1 (stereo not given)	0.19
Cc1ccc(C)n1-c1ccc(-c2n[nH]c(=S)n2-c2ccccc2)cc1	1.33
NC(=O)CN1C(C(=O)c2ccccc2)=C(N2CCOCC2)c2ccccc2S1(=O)=O	0.95
NC(=O)c1nn(-c2ccc(Cl)cc2)c(=O)c2ccccc12	1.2
Cc1ccc(Oc2ncccc2[N+](=O)[O-])c2c1CCC2	-0.68
O=C1Nc2ccc(Br)cc2/C1=C/C(=O)c1ccc(-c2ccccc2)cc1	0.79
CCCCCC(=O)O/N=C(\C)c1cc[nH]c1	-1.43
COC(=O)C1=C(C)NC2=C(C(=O)CC(C)(C)C2)C1c1cccc(OC)c1O (stereo not given)	0.44
SMILES	Dicer inh
O=[N+]([O-])C1=Cc2ccccc2OC1c1ccccc1Cl (stereo not given)	2.49
O=C(NCCNc1ncc(C(F)(F)F)cc1Cl)C(F)(F)Sc1ccccc1	4.99*
CCc1ccc(S(=O)(=O)Nc2ccc3oc(=O)sc3c2)cc1	7.88*
CCc1ccc(CN2CCN(C3CCCC(C)C3)CC2)cc1 (stereo not given)	3.01*
C=CCn1c(=S)[nH]c2sc3c(c2c1=O)CCN(C(=O)OCC)C3	-1.34
Nc1cc(Cl)ccc1Oc1ccccc1	2.68
COc1ccc2ccccc2c1Br	-1.28
CN(C)CCN1CNc2c(c(=O)n(C)c(=O)n2C)C1	3.49*
O=[N+]([O-])c1ccc2c(c1)C(=NO)c1cc([N+](=O)[O-])ccc1-2	-0.89
Cc1ccc(-c2nnc(Nc3ccc(O)cc3)c3ccccc23)cc1S(=O)(=O)N(C)C	2.41
CCOc1ccc(C2C(C(=O)OC3CCCCC3)=C(C)NC3=C2C(=O)CC(C)(C)C3)cc1OC (stereo not given)	-0.16
O=c1[nH]cnc2c1cnn2-c1ccc(F)cc1	1.29
Cc1ccc2ncnc(NC(CO)C(=O)O)c2c1 (stereo not given)	1.81
Cc1ccc(-c2noc(CSc3nc(N)cc(=O)[nH]3)n2)cc1	1.23
O=C(O)CCCCCN1C(=O)C2CC=CCC2C1=O (stereo not given)	-0.39
c1ccc(CSc2nncn2-c2ccc3c(c2)OCCO3)cc1	-0.7
C=CCN1Cc2ccc(C(=O)O)cc2C1	3.2*
Cc1c(CSC(=N)N)c(C)c(CSC(=N)N)c(C)c1CSC(=N)N	-8.7
CSc1nc(-c2ccc(Cl)cc2)[nH]c(=O)n1	-0.31
CCC(CO)Nc1nc2c(c(=O)n(C)c(=O)n2C)n1Cc1ccccc1 (stereo not given)	0.37
COc1ccc(O)c(C2=NN3C(C2)c2ccccc2OC3c2cccs2)c1 (stereo not given)	11.1*
CCOC(=O)c1sc(SC)c2c1CC(c1ccccc1)CC2=O (stereo not given)	3.69*
CCOC(=O)C1=C(N)Oc2c(OC)cc(Br)cc2C1C(C#N)C(=O)OCC (stereo not given)	-0.22
Cn1[nH]c(=O)cc1C(=O)N/N=C/c1ccccc1	3.11*
Cc1ccc(NC2SC(=O)NC2=O)cc1Cl (stereo not given)	0.45
SMILES	Dicer inh
COC(=O)Cc1nc(NC(=O)c2ccccc2)sc1C	0.66
COc1ccc(CNCCC(c2ccco2)c2ccccc2OC)cc1OC (stereo not given)	-0.61
O=C(O)c1ccccc1C(=O)Nc1ccc(C(F)(F)F)cn1	-0.19
Brc1cccc(CN2CCN(Cc3ccncc3)CC2)c1	2.78
CCCc1cnc(N2CCCN(S(=O)(=O)c3ccc(C(=O)OC)n3C)CC2)nc1	-0.49
Cc1nc(-c2ccc(Cl)cc2)cs1	2.62
CC1=C(C(=O)OCC2CCCO2)C(c2coc3ccc(Cl)cc3c2=O)C2=C(CC(C)(C)CC2=O)N1 (stereo not given)	3.19*
Cc1cc(=O)oc2c1c(-c1ccccc1)nn2-c1ccccc1	-1.27
N#Cc1c(-c2ccccc2)cc(-c2ccc(F)cc2)[nH]c1=O	-0.34
O=C(O)CCc1c[nH]c2ccccc12	-2.24
Cc1onc(-c2ccccc2Cl)c1NC(=O)Nc1cccc(C(F)(F)F)c1	0.83
CC12CCC(C(=O)O)(c3nc4ccccc4nc31)C2(C)C (stereo not given)	-0.52
CCOC(=O)C1=C(C)Nc2nnnn2C1c1ccc(OCc2ccccc2)c(OC)c1 (stereo not given)	2.85
COc1cc(-c2nnn(-c3ccc(C)cc3)n2)cc(OC)c1OC	-0.07
CCCCOC(=O)C1=C(C)NC2=C(C(=O)CCC2)C1c1cc(Br)c(O)c(OCC)c1 (stereo not given)	3.23*
CCCN1C(=O)C2(/C(=C(/O)c3ccc(OCC)cc3)C(=O)C(=O)N2CCN(C)C)c2ccccc21 (stereo not given)	50.8
O=C(Nc1cc(Cl)cc(Cl)c1)Nc1csc(-c2ccc(C(F)(F)F)cc2)n1	-1.16
COc1ccc(OC)c(CN2CCN(Cc3c[nH]c4ccccc34)CC2)c1	2.64
Cn1cnc2cc(NCc3ccco3)ccc21	4.86*
CCc1n(CC)c2ccccc2[n+]1CC(O)COc1ccc(F)cc1 (stereo not given)	5.04*
COc1ccc(-n2nnnc2-c2c[nH]c3ccc(Cl)cc23)cc1	0.32
CCOC(=O)CSc1nc(C)c2cc(C)c(C)cc2n1	2.42
CC(=O)ON1C(=O)c2cccc3cccc(c23)C1=O	1.23
O=C(Nc1ccc(Cl)cc1Cl)C1CCc2ccccc2O1 (stereo not given)	-1.09
Cc1ccc(/C(O)=C2\C(=O)C(=O)N(CCCN3CCOCC3)C2c2ccco2)cc1 (stereo not given)	3.3*
SMILES	Dicer inh
Cc1cc2nc(NC3=NCN(CCCN4CCOCC4)CN3)nc(C)c2cc1C	1.8
Cc1snnc1C(=O)NC(=S)Nc1ccccc1	2.61
COC(=O)/C(C#N)=C1/C(=O)Nc2ccccc21	1.7
N#Cc1c(-c2ccc(F)cc2)c2c([nH]c1=O)-c1ccccc1SC2	3.46*
C(=N\Nc1nc2ccccc2s1)/c1cccs1	-0.23
N=C(N)SCc1cc2ccccc2o1	3.22*
N#Cc1cccnc1NNC(=O)CCC(=O)O	0.37
CCOC(=O)C1(C)C(Br)=C(Nc2ccc(Cl)cc2)C(=O)N1c1ccccc1 (stereo not given)	1.22
Cc1nnc(SCC(=O)Nc2ccc(F)cc2F)s1	0.78
CCOC(=O)C1=C(C)NC2=C(C(=O)CC(C)(C)C2)C1c1ccc(C)cc1 (stereo not given)	1.11
CN(C)c1nc(N2CCOCC2)ncc1F	5.67
Cn1c(=S)[nH]c2sc3c(c2c1=O)CCCC3	-0.87

Assay outcomes (PubChem)
